Experimental data from PubChem BioAssay (NCATS).
Records with an inconclusive call do not appear. The source made the active and inactive calls. Calls come from the whole dose curve; as a rule, active = well fitted curve in the direction sought with a large enough effect; inconclusive = small, poorly fitted or top-dose-only effect, or another doubt; inactive = no such curve, though single readings can be large; an effect the other way counts as inactive or inconclusive. *1 amine or outer side, *2 acyl side, *3 side chain or, on linkers, in order; H or OH if unused. Where a SMILES comes first, the peptide text is derived from it. Bridges are numbered along the chain shown (N, C = ends). [ ]: non-standard residue; d: D form. The star is where a group is joined. ξ: configuration not given here. ξhTyr(3S-OH,4S-OH,3'-OSO3H) = NC(C(=O)O)[C@H](O)[C@@H](O)c1ccc(O)c(OS(=O)(=O)O)c1; Orn(4R-OH,5R-OH) = O=C([C@H](C[C@@H](O)[C@@H](O)N[*:3])N[*:1])[*:2]; X2 = CCCCCOc1ccc(-c2cc(-c3ccc(C(=O)*)cc3)no2)cc1; X3 = C[C@H]1CN([*:1])C(C(=O)[*:2])[C@H]1O; ξGln(3R-OH) = NC(=O)C[C@@H](O)C(N)C(=O)O; ξPro(4R-OH) = O=C(O)C1C[C@@H](O)CN1; ξThr(3R) = C[C@@H](O)C(N)C(=O)O

What was measured:
[1] = test system: Zika virus NS2B-NS3 protease (linked construct); test: Confirmatory screen NINDS AMC qHTS for Zika virus inhibitors (AID 1347152); note: nearly all actives have a fitted effect of over 70% in size; note: potency is the fitted concentration of half-maximal effect
In short: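 Linked NS2B-NS3 protease, 1 nM, in 10 mM Tris-HCl pH 8.0, 0.01% Tween 20; compounds preincubated 15 min at room temperature. Nle-KRR-AMC 10 microM (Km 18.3 µM); 15-min fluorescence change (340/450 nm) fitted to 4-parameter Hill.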

[2] = test system: Zika virus NS2B-NS3 protease (unlinked complex); test: Confirmatory screen GU AMC qHTS for Zika virus inhibitors (AID 1347153);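 note: enzyme at 25 nM with substrate at 10 µM below its Km of 18.3 µM; potency is the fitted concentration of half-maximal effect; nearly all actives have a fitted effect of over 70% in size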
In short: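 Fluorescence change (ex 340/em 450 nm) over 15 min, ~20% substrate conversion, normalized to no-inhibitor and no-enzyme controls, then Hill-fitted. Unlinked protease at 25 nM; AMC peptide 10 µM.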

[3] = Confirmatory screen GU Rhodamine qHTS for Zika virus inhibitors qHTS (AID 1347157); note: potency is the fitted concentration of half-maximal effect; nearly all actives have a fitted effect of over 70% in size
In short: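 Noncovalent NS2B hydrophilic domain/NS3 protease complex (25 nM final) in 10 mM Tris-HCl pH 8.0, 0.01% Tween 20, preincubated 15 min with compounds (up to 114 microM), then 1.5 microM Rhodamine110 substrate. Fluorescence change over 15 min fitted to 4-parameter Hill.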

[4] = test system: Zika virus NS2B-NS3 protease (unlinked complex); test: Primary screen GU Rhodamine qHTS for Zika virus inhibitors: Unlinked NS2B-NS3 protease assay (AID 1347159); note: nearly all actives have a fitted effect of over 60% in size; note: potency is the fitted concentration of half-maximal effect
In short: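 Enzyme 25 nM in Tris-HCl pH 8.0 + 0.01% Tween 20; compounds up to 114 microM, 15 min RT dark; + Rhod110 substrate 1.5 microM; read t0 and 15 min; delta fluorescence → % inhibition → 4-parameter Hill fit.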

[5] = test system: Zika virus NS2B-NS3 protease (linked construct); test: Primary screen NINDS Rhodamine qHTS for Zika virus inhibitors (AID 1347160); note: nearly all actives have a fitted effect of over 55% in size; note: potency is the fitted concentration of half-maximal effect
In short: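 Enzyme (25 nM, linked NS2B-NS3) was preincubated 15 min with compound in 10 mM Tris-HCl pH 8.0, 0.01% Tween 20. Rhodamine110 substrate (1.5 microM) was then added and fluorescence read at start and after 15 min.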

[6] = Confirmatory screen NINDS Rhodamine qHTS for Zika virus inhibitors (AID 1347161); note: potency is the fitted concentration of half-maximal effect; nearly all actives have a fitted effect of over 60% in size
In short: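 Aprotinin served as in-plate control. Conditions: 25 nM linked NS2B-NS3, pH 8.0 Tris buffer, titrated compounds, 15 min preincubation and 15 min reaction with 1.5 microM Rhod110 substrate at room temperature.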

[7] = Vero cells viability qHTS for Zika virus inhibitors (AID 1347167)
In short: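 qHTS titration; 24-48 h compound exposure, 37 degrees C/5% CO2; DMEM, 4% FBS; CellTiter Glo ATP luminescence.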

[8] = ZIKV-mCherry secondary qHTS for Zika virus inhibitors (AID 1347158); note: potency is the fitted concentration of half-maximal effect
In short: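 Read-out is percent infection: mCherry-positive Vero cells (nuclear-proximal intensity >450 RFU, 3 SD above negative controls) counted by high-content imaging of Hoechst-stained, PFA-fixed wells after 48-72 h with ZIKV-mCherry at MOI 1 and compound.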

[9] = test system: Zika virus NS2B-NS3 protease (linked); test: 384 well plate NINDS AMC confirmatory qHTS for Zika virus inhibitors (AID 1347163); note: nearly all actives have a fitted effect of over 50% in size; note: potency is the fitted concentration of half-maximal effect
In short: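 Enzyme (5, 30 or 60 nM final) first met test compounds for ~15 min. The AMC-tagged peptide Ac-VKTGKR-AMC followed at 30 microM. Fluorescence was then recorded at 25 min and scaled against no-enzyme and no-inhibitor wells.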

[10] = test system: Zika virus NS2B-NS3 protease; test: Primary screen GU AMC qHTS for Zika virus inhibitors (AID 1347154); note: nearly all actives have a fitted effect of over 70% in size
In short: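 Unlinked Zika NS2B hydrophilic domain–NS3 protease complex at 25 nM in 10 mM Tris-HCl pH 8.0, 0.01% Tween 20, with an AMC peptide substrate. Fluorescence change (340/450 nm) over 15 min at room temperature, normalized to controls, fitted to 4-parameter Hill.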

Measured: Potency

CC1(C)CC=C(c2cnc3ccccc3c2)c2cc(C(=O)Nc3ccc(C(=O)O)cc3)ccc21
inactive: [7]
active: [1] 17.5 µM | [2] 15.6 µM | [3] 2.78 µM | [4] 1.78 µM | [5] 3.16 µM | [6] 1.97 µM

COc1cc(/C=C/c2ccccc2)c(C(=O)O)c(O)c1CC=C(C)C
inactive: [7]
active: [1] 34.3 µM | [2] 34.3 µM | [3] 3.06 µM | [4] 4.47 µM | [5] 10 µM | [6] 4.85 µM

COc1cnc(-c2ccc(Cn3c(CC(C)(C)C(=O)O)c(SC(C)(C)C)c4cc(OC[C@@H]5Cc6ccccc6N5C(C)=O)ccc43)cc2)nc1
active: [1] 12.2 µM | [3] 1.53 µM | [8] 10 µM | [4] 3.98 µM | [5] 3.16 µM | [6] 2.43 µM | [9] 0.631 µM
inactive: [7]

O=C(/C=C/c1ccccc1)OC[C@H]1O[C@@H](OC(=O)c2cc(O)c(O)c(O)c2)[C@H](O)[C@@H](O)[C@@H]1O
inactive: [5]
active: [3] 2.15 µM | [4] 3.98 µM | [6] 3.41 µM

COc1cccc(CNc2ccc(S(=O)(=O)Nc3nc4ccccc4s3)cc2)c1O
active: [3] 3.93 µM | [4] 3.55 µM | [5] 6.31 µM | [6] 3.93 µM
inactive: [8] | [7]

CCOc1ccc(-c2cc(NC(=O)c3c(F)cccc3F)c(C(=O)O)s2)cc1
active: [1] 17.5 µM | [2] 27.8 µM | [3] 4.41 µM | [5] 5.01 µM | [6] 3.12 µM | [9] 7.08 µM
inactive: [7]

C=CC1(C)C=C2CC[C@H]3[C@@](C)(C(=O)O)CCC[C@]3(C)C2CC1 (stereo partly specified)
active: [3] 15.3 µM | [4] 7.94 µM | [5] 3.55 µM | [6] 9.67 µM | [9] 70.8 µM
inactive: [7]

CC(=O)OC12CC(C)C(OC(=O)c3ccccc3)C1/C=C(/C)C(OC(=O)c1ccccc1)CC(=O)C(C)(C)/C=C/C(C)C2=O (stereo unspecified)
active: [3] 4.64 µM | [4] 6.31 µM | [5] 7.08 µM | [6] 3.68 µM
inactive: [7]

C/C=C/C=C/C=C/C(=O)O[C@@H]1[C@@H](OC)C2=C(C(=O)N(C(CCC(=O)O)C(=O)O)C2)[C@@]2(C)CCCC(C)(C)[C@H]12 (stereo partly specified)
inactive: [8] | [7]
active: [1] 24.2 µM | [2] 9.61 µM | [3] 4.82 µM | [4] 4.47 µM | [5] 7.08 µM | [6] 2.71 µM | [9] 2.24 µM

O=S(=O)(O)c1ccc(Nc2ncnc3c2ncn3[C@@H]2O[C@H](CO)[C@@H](O)[C@H]2O)cc1
inactive: [10] | [4] | [5]

COc1cc(C)c(C(=O)OC2C(C)OC(OC3CCC(C)C4C3C=C(C)C3/C(C)=C\CC/C(C)=C/C5(C)C=C(C(=O)O)C(C)CC56OC(=O)/C(=C(\O)C34C)C6=O)C(O)C2O)c(OC)c1 (stereo unspecified)
active: [1] 9.37 µM | [2] 9.37 µM | [3] 2.64 µM | [4] 1.26 µM | [5] 2.47 µM | [6] 1.32 µM
inactive: [7]

CCCCCOc1ccc(-c2cc(-c3ccc(C(=O)N[C@H]4C[C@@H](O)[C@@H](O)NC(=O)C5[C@@H](O)[C@@H](C)CN5C(=O)C([C@H](O)CC(N)=O)NC(=O)C([C@H](O)[C@@H](O)c5ccc(O)c(OS(=O)(=O)O)c5)NC(=O)C5C[C@@H](O)CN5C(=O)C([C@@H](C)O)NC4=O)cc3)no2)cc1 (stereo partly drawn) (X2-[Orn(4R-OH,5R-OH)][ξThr(3R)][ξPro(4R-OH)][ξhTyr(3S-OH,4S-OH,3'-OSO3H)][ξGln(3R-OH)][X3]; lactam 1-C)
inactive: [7]
active: [1] 21.5 µM | [2] 21.5 µM | [3] 4.82 µM | [4] 2.24 µM | [5] 4.47 µM | [6] 4.29 µM

C=C1C2CCC3CC2(CC(O)C2(O)C1CC(OC1OC(CO)C(O)C(O)C1O)C2(C)C)CC3(C)O (stereo unspecified)
inactive: [1] | [7]
active: [4] 20 µM | [5] 8.91 µM | [6] 9.61 µM | [9] 35.5 µM

C/C(=C\CC/C(C)=C/CC[C@]1(C)CCc2cc(O)cc(C)c2O1)CC/C=C(\C)C(=O)O
inactive: [8] | [7]
active: [1] 19.2 µM | [3] 3.83 µM | [4] 8.91 µM | [5] 2.2 µM | [6] 1.92 µM | [9] 5.01 µM

Cc1ccc2[nH]c(=O)c(C3=NN(C(=O)CCC(=O)O)C(c4ccc(Br)cc4)C3)c(-c3ccccc3)c2c1 (stereo unspecified)
inactive: [9] | [7]
active: [1] 44.1 µM | [2] 49.4 µM | [3] 3.93 µM | [4] 6.31 µM | [5] 3.16 µM | [6] 3.93 µM

CC(C)=CCC[C@@](C)(O)[C@H]1CC[C@]2(C)[C@@H]1[C@H](O)CC1[C@@]3(C)CC[C@H](O[C@@H]4O[C@H](CO)[C@@H](O)[C@H](O)[C@H]4O[C@@H]4O[C@H](CO)[C@@H](O)[C@H](O)[C@H]4O)C(C)(C)[C@@H]3CC[C@]12C (stereo partly specified)
inactive: [4]
active: [3] 14.7 µM | [6] 16.5 µM
